Hits are enriched below; roughly 3.9% of the tested compounds scored in any of these assays.
SARS 3CLpro inh – SARS-CoV 3CLpro protease inhibitors, primary screen, biochemical, quenched FRET; recombinant SARS-CoV 3CLpro, quenched FRET peptide cleavage; 290,000 compounds, 0.14% hits; AID 1706, 2009; Replicase polyprotein 1ab (Severe acute respiratory syndrome coronavirus), P0C6X7; inhibition, % at 6 µM; in the data active = inhibition above about 12%
BoNT-A LC inh2 – BoNT/A light chain protease inhibitors, primary screen, biochemical, flow cytometry, MLPCN library; multiplex microsphere protease substrate cleavage; inhibition, % at 10 µM; 360,000 compounds, 0.17% hits; AID 588499, 2011; in the data active = inhibition above about 30%; inconclusive = no clear call, values can overlap the other calls; also: plate controls were buffer without enzyme for full effect and enzyme alone for no effect
CCHF vOTU inh-1 – CCHFV vOTU protease inhibitors, primary screen, biochemical, Pep-AMC substrate, fluorescence. 370,000 compounds, 0.55% hits. Crimean-Congo hemorrhagic fever virus L polyprotein viral ovarian tumor (vOTU) protease …. inhibition, % at 11.5 µM; also: 0% = vehicle wells with enzyme and 100% = no enzyme wells
Anthrax LF prot – Bacillus anthracis LF protease inhibitors, primary screen, biochemical, multiplex microsphere, MLPCN library; multiplex microsphere protease cleavage assay; inhibition, % at 10 µM; Lethal factor (Bacillus anthracis), P15917; 360,000 compounds, 0.12% hits; AID 588501, 2011; in the data active = inhibition above about 30%; inconclusive = no clear call, values can overlap the other calls; also: plate controls were buffer without enzyme for full effect and enzyme alone for no effect
Target sequence (P15917 whole entry, looked up): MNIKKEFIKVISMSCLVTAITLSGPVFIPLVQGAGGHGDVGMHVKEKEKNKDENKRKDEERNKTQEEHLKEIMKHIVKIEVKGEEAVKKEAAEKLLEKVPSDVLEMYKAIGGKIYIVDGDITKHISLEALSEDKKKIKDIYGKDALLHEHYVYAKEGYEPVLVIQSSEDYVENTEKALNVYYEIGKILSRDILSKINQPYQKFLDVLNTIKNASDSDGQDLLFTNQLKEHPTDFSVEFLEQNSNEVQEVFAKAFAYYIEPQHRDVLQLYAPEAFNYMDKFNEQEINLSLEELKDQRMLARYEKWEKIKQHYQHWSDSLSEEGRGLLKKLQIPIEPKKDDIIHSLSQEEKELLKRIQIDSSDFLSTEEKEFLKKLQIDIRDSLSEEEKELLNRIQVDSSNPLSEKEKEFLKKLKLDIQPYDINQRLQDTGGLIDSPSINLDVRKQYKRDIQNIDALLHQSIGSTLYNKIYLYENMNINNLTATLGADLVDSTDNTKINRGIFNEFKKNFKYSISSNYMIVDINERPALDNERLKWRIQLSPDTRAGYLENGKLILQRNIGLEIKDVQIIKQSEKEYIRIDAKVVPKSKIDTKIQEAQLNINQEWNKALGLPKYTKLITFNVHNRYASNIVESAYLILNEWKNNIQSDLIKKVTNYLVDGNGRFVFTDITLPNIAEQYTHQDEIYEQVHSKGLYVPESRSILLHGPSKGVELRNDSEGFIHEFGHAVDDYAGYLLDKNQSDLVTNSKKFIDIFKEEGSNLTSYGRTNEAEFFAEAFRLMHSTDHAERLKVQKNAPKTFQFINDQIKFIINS
BoNT-F LC inh – BoNT/F light chain protease inhibitors, primary screen, biochemical, flow cytometry, MLPCN library; Botulinum neurotoxin type F light chain protease (Clostridium botulinum); Multiplex microsphere protease cleavage assay; inhibition, % at 10 µM; 360,000 compounds, 0.22% hits; in the data active = inhibition above about 35%, passing the limit was not always enough; inconclusive = no clear call, values can overlap the other calls; also: plate controls were buffer without enzyme for full effect and enzyme alone for no effect
Bead autofluor – counter-screen for toxin protease inhibitors: compound fluorescence. compound autofluorescence counterscreen, microsphere flow cytometry; stronger effect = higher value. fluorescence intensity (no concentration beside the values). 360,000 compounds, 3.1% hits; in the data active = fluorescence intensity above about 16000; inconclusive = no clear call, values can overlap the other calls
BoNTA LC inh 1 – BoNT/A light chain protease inhibitors, confirmation, biochemical, flow cytometry, cherry pick 1; shares compounds with BoNT-F LC inh; multiplex microsphere protease assay; inhibition, % at 10 µM; 720 compounds, 3% hits; AID 602139, 2011; in the data active = inhibition above about 32%
BoNTF LC inh 1 – BoNT/F light chain protease inhibitors, confirmation, biochemical, flow cytometry, cherry pick 1; 720 tested, under 10 active; shares compounds with BoNT-F LC inh; inhibition, % at 10 µM; multiplex microsphere protease cleavage assay; AID 602140, 2011; call rule not given here
LF protease CP1 – Bacillus anthracis LF protease inhibitors, confirmation, biochemical, multiplex microsphere, cherry pick 1; AID 602142, 2011; shares compounds with BoNT-F LC inh; 720 tested, under 10 active; inhibition, % at 10 µM; multiplex microsphere protease cleavage assay; call rule not given here
CCHF vOTU inh-2 – CCHFV vOTU protease inhibitors, confirmation, biochemical, Pep-AMC substrate, fluorescence; 1,900 compounds, 17% hits; shares compounds with CCHF vOTU inh-1; AID 686976, 2013; inhibition, % at 11.5 µM; Recombinant CCHFV vOTU
An asterisk follows results filed as active; ? = inconclusive; · = no result shown. Rule as the data show it, unless noted: active = inhibition above about 30%; inactive = the rest.

SMILES	SARS 3CLpro inh	BoNT-A LC inh2	CCHF vOTU inh-1	Anthrax LF prot	BoNT-F LC inh	Bead autofluor	BoNTA LC inh 1	BoNTF LC inh 1	LF protease CP1	others
COc1cc(S(=O)(=O)N(Cc2cccs2)CC2CCCO2)ccc1-n1cnnn1 (stereo not drawn)	-2	?	11	1	41*	5631	0	-3	0
CCOC(=O)c1sc(NC(=O)c2ccc(Br)o2)cc1C	3	0	31*	-2	-4	2861	·	·	·	CCHF vOTU inh-2=-4
Cc1cc(C)cc(C(=O)NCC(=O)OCC(=O)N2CCCC2)c1	·	0	-4	-13	0	3621	·	·	·
Cc1ccc(-c2cnco2)cc1	-1	?	-5	30*	?	4486	1	-2	6
Cc1cccc(C(=O)NNC2=CC(=O)CC(C)(C)C2)c1O	-1	-1	-4	5	3	3769	·	·	·
Cc1cc(NC(=O)c2cc(S(=O)(=O)N3CCCCC3)ccc2C)no1	·	0	2	6	7	3938	·	·	·
O=[N+]([O-])c1ccc(N(c2ccccc2)c2ccccc2)cc1	-4	58*	20	47*	24	21531*	21	10	16
CCn1c2ccccc2c2cc(NC(=O)c3ccc(Br)o3)ccc21	2	77*	-7	43*	10	4789	5	-10	-2
COc1ccc(OC)c(NC(=O)CSc2nc(N3CCOCC3)nc(N3CCOCC3)n2)c1	0	2	-5	-2	2	5223	·	·	·
C=CCN(CC=C)C(=O)Nc1cc(OC)ccc1OC	-2	-3	8	5	-13	3906	·	·	·
CCn1c2ccccc2c2nc3cc(OC)c(OC)cc3nc21	2	50*	-4	23	32	5340	23	4	9
O=C(Nc1ccc(F)cc1)C1CCN(C(=O)NCc2ccccc2)CC1	-3	2	1	33*	19	2927	-1	-7	-3
CC1(C)CC(=O)C(C=Nc2ccc(Cl)cn2)=C(O)C1	-3	0	4	0	9	4505	·	·	·
O=C(Nc1nc(-c2ccccc2)c(-c2ccccc2)s1)c1ccc(S(=O)(=O)N2CCCC2)cc1	-2	3	19	-4	1	15385	-1	-2	0
C/C(Cc1ccccc1)=N\NC(=O)CNC(=O)Cc1ccc(Cl)cc1	4	1	-7	1	?	3528	·	·	·
CC(C)C[C@@H](CO)N1CCN(C)CCC1=O	-6	-1	20	-5	-2	4053	·	·	·
Cc1ccc(CNC(=O)C2CCC(=O)N2Cc2ccc(F)cc2)cc1 (stereo not drawn)	-2	-4	10	-4	8	4049	·	·	·
COC(=O)c1sccc1NC(=O)c1ccco1	-6	0	-24	-3	36*	4135	-2	-3	-3
CCN1CCN(c2cc(N3CCCC3)c(F)cc2[N+](=O)[O-])CC1	-1	-1	-5	0	2	10198	·	·	·
CCN(c1ccc(NC(=O)COC(=O)c2cccs2)cc1)C(C)C	5	1	10	-7	-7	3344	·	·	·
CC(=O)Nc1ccc(NC(=O)CCC(=O)OCC(=O)c2ccc(F)cc2)cc1	-1	-2	-13	-4	-2	4171	·	·	·
Cc1cccc(OCC(=O)Nc2ccccc2N2CCN(C)CC2)c1	-4	2	10	-2	-4	4281	·	·	·
O=C(CN1CCOCC1)NCCc1ccccc1	3	-1	-2	31*	7	3531	0	0	-1
C=CCn1c(C(CC)CC)nc2ccccc21	1	-2	-3	-16	36*	4311	0	-2	3
COCc1cc(C)nc(Nc2ccccc2OC)c1C#N	2	-2	17	32*	-18	4062	0	1	-6
SMILES	SARS 3CLpro inh	BoNT-A LC inh2	CCHF vOTU inh-1	Anthrax LF prot	BoNT-F LC inh	Bead autofluor	BoNTA LC inh 1	BoNTF LC inh 1	LF protease CP1	others
O=C(N1CCOCC1)n1cnc2ccccc21	-4	0	-14	-3	-5	5975	·	·	·
O=C(Nc1ccc(O)cc1C(=O)O)c1ccc2c(c1)C(=O)N(Cc1ccco1)C2=O	4	5	-3	0	35*	6881	0	-3	1
COc1ccc(CCNC(=O)CCSCc2ccccc2F)cc1OC	2	3	14	5	48*	3605	0	-4	-4
C=CCc1ccc(OCCOc2cccc3ccc(C)nc23)c(OC)c1	1	46*	-16	-8	53*	9218	-2	-3	-3
COc1ccc(CCNC(=O)C2CCN(Cc3nc(-c4ccc(Cl)cc4)oc3C)CC2)cc1OC	·	-1	-13	-9	-2	3492	·	·	·
CC[C@H](C)NC(=O)CCCCCn1c(=S)[nH]c2c([nH]c3ccc(OC)cc32)c1=O	-2	0	5	-2	-4	3316	·	·	·
O=C1CN(C(=O)C2CCC(=O)N(CCc3ccc(Cl)cc3)C2)CCN1 (stereo not drawn)	-2	-1	-3	-3	-5	5966	·	·	·
O=C(NC1CCCC1)C(c1cccnc1)N(Cc1ccccc1)C(=O)c1csnn1 (stereo not drawn)	-1	1	-3	6	43*	3682	0	0	1
CC1=C(C(=O)N(C(C)C)C(C)C)CC(CC(=O)NCCCN(C)C)C(=O)N1CCCN1CCCC1=O (stereo not drawn)	·	0	-6	-13	-9	5740	·	·	·
CCN(CC)S(=O)(=O)c1ccc(N/N=C/c2ccccc2OCC(=O)O)c([N+](=O)[O-])c1	4	-1	34*	-3	-2	3276	·	·	·	CCHF vOTU inh-2=8
COc1ccc(C(=O)Nc2nc(-c3ccc([N+](=O)[O-])cc3)c(-c3ccccc3)s2)cc1	7	29	5	31*	15	2430	24	3	18
Cc1nnc(SCC(=O)Nc2ccc(N3CCOCC3)cc2)o1	0	1	9	0	42*	3798	-1	-2	2
COCCOC1CCN(C(=O)C2CCC(=O)N(CCc3ccccc3)C2)CC1 (stereo not drawn)	5	-4	-2	2	-23	5800	·	·	·
